According to PubChem BioAssay (NCATS):
Where “and” joins values, the source holds several entries; their conditions need not be identical. Equal values may be shown once. Records with an inconclusive call do not appear. Entries that show only a call come without a potency. Unmarked numbers belong to inactive results. Calls of active or inactive are those of the source. The call rests on the fitted dose curve; in most records, active means well fitted inhibition curve with a large enough effect; inconclusive means small, poorly fitted or top-dose-only effect; inactive means flat fitted curve, though single readings scatter.

Assays:
CRL-7250 [1] = test: Cytotoxic Profiling of Annotated Libraries Using Quantitative High-Throughput Screening (AID 1296008); conditions: Five cell lines viability, CellTiter-Glo ATP luminescence, 48-72 h; max response: hits give low values; further: potency means the concentration at half of the fitted maximal effect
Summary of the method: (§1)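 Cytotoxicity was measured as CellTiter-Glo ATP luminescence, read after 10 min at room temperature. Compound treatment of the cells lasted 48 or 72 hr at 37 degrees Celsius in a qHTS format.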

HEK293 = test: as above; conditions: Five cell lines viability, CellTiter-Glo ATP luminescence, 48-72 h; max response: hits give low values
Summary of the method: as §1

HaCat [2] = test: as above; conditions: Five cell lines viability, CellTiter-Glo ATP luminescence, 48-72 h; max response: hits give low values
Summary of the method: as §1

KB-3-1 = test: as above; conditions: Five cell lines viability, CellTiter-Glo ATP luminescence, 48-72 h; max response: hits give low values
Summary of the method: as §1

NIH3T3 [3] = test: as above; conditions: Five cell lines viability, CellTiter-Glo ATP luminescence, 48-72 h; max response: hits give low values
Summary of the method: as §1

CRL-7250 [4] = test: qHTS assay to identify novel small-molecules to repurpose for Merkel cell carcinoma treatment (AID 1296009); conditions: MCC and control cell lines, CellTiter-Glo viability, 72 h; at 44.8 µM (top of the series) unless noted
Summary of the method: (§2)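 72 hr, 37 degree celsius; NPC 8-pt / MIPE 11-pt dose response; compound pinned in DMSO; CellTiter-Glo, 10 min RT, luminescence; normalized to no-cell and DMSO controls.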

MCC-13 = test: as above; conditions: MCC and control cell lines, CellTiter-Glo viability, 72 h; series mostly up to 46 µM
Summary of the method: as §2

MKL-1 = test: as above; conditions: MCC and control cell lines, CellTiter-Glo viability, 72 h; series mostly up to 46 µM
Summary of the method: as §2

MKL-2 = test: as above; conditions: MCC and control cell lines, CellTiter-Glo viability, 72 h; series mostly up to 46 µM
Summary of the method: as §2

UISO = test: as above; conditions: MCC and control cell lines, CellTiter-Glo viability, 72 h; series mostly up to 46 µM
Summary of the method: as §2

HACAT [5] = test: as above; conditions: MCC and control cell lines, CellTiter-Glo viability, 72 h; at 44.8 µM (top of the series) unless noted
Summary of the method: as §2

MCC-26 = test: as above; conditions: MCC and control cell lines, CellTiter-Glo viability, 72 h; series mostly up to 46 µM
Summary of the method: as §2

NIH3T3 [6] = test: as above; conditions: MCC and control cell lines, CellTiter-Glo viability, 72 h; at 44.8 µM (top of the series) unless noted
Summary of the method: as §2

PC49 = test: qHTS profiling for inhibitors of Plasmodium falciparum proliferation (AID 504749); conditions: P. falciparum in erythrocytes, SYBR Green DNA, 72 h; series mostly up to 28.7 µM
Summary of the method: (§3)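 Infected RBCs, 0.3% parasitemia/2.5% Hct final; cpd 72 h, 37 C, 5% CO2; lysis buffer with saponin/triton/SYBR Green I, o/n RT dark; FI 485/535; norm. to artemisinin (0.29 uM) and DMSO.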

SC27B = test: as above; conditions: P. falciparum in erythrocytes, SYBR Green DNA, 72 h; series mostly up to 28.7 µM
Summary of the method: as §3

TAB109 = test: as above; conditions: P. falciparum in erythrocytes, SYBR Green DNA, 72 h; series mostly up to 28.7 µM
Summary of the method: as §3

TAB113 = test: as above; conditions: P. falciparum in erythrocytes, SYBR Green DNA, 72 h; series mostly up to 28.7 µM
Summary of the method: as §3

TAB165 = test: as above; conditions: P. falciparum in erythrocytes, SYBR Green DNA, 72 h; series mostly up to 28.7 µM
Summary of the method: as §3

W2 = test: as above; conditions: P. falciparum in erythrocytes, SYBR Green DNA, 72 h; series mostly up to 28.7 µM
Summary of the method: as §3

HEK293T = test: qHTS assay to identify novel small-molecules to repurpose for Merkel cell carcinoma treatment (AID 1296009); conditions: MCC and control cell lines, CellTiter-Glo viability, 72 h; at 44.8 µM (top of the series) unless noted
Summary of the method: as §2
Further: nearly all actives have a fitted effect of over 60% in size.

Compound: O=c1[nH]c2ccccc2n1C1CCN(Cc2ccc(-c3[nH]c4cc5ncnc5cc4nc3-c3ccccc3)cc2)CC1
- outcome (CRL-7250 [1]): inactive
- Potency (HEK293): 18.7 µM (active)
- max response (HaCat [2]): 0.8%
- outcome (KB-3-1): inactive
- max response (NIH3T3 [3]): -3.31%
- outcome (CRL-7250 [4]): inactive
- Potency (MCC-13): inactive
- Potency (MKL-1): inactive
- Potency (MKL-2): inactive
- Potency (UISO): inactive

Compound: CCOC(=O)c1c(C(C#N)=CN)c2ccc(Cl)c(Cl)c2n1C
- max response (CRL-7250 [1]): 3.66%
- max response (HEK293): -12.5%
- outcome (HaCat [2]): inactive
- max response (KB-3-1): -3.02%
- max response (NIH3T3 [3]): 2.89%
- outcome (HACAT [5]): inactive
- Potency (MCC-13): inactive
- Potency (MCC-26): inactive
- Potency (MKL-1): inactive
- Potency (MKL-2): inactive
- Potency (UISO): inactive

Compound: CC1=NN=C(c2ccc(N)cc2)c2cc3c(cc2C1)OCO3
- outcome (CRL-7250 [1]): inactive
- max response (HEK293): 3.46%
- max response (HaCat [2]): -15.7%
- outcome (KB-3-1): inactive
- outcome (NIH3T3 [3]): inactive
- outcome (CRL-7250 [4]): inactive
- Potency (MCC-13): inactive
- Potency (MCC-26): inactive
- Potency (MKL-1): inactive
- Potency (MKL-2): inactive
- outcome (NIH3T3 [6]): inactive
- Potency (UISO): inactive

Compound: O=C(O)C(Cl)Cl
- Potency (PC49): inactive
- Potency (SC27B): inactive
- Potency (TAB109): inactive
- Potency (TAB113): inactive
- Potency (TAB165): inactive
- Potency (W2): inactive
- outcome (CRL-7250 [1]): inactive
- outcome (HEK293): inactive
- outcome (HaCat [2]): inactive
- max response (KB-3-1): -7.1% and -3.84%
- max response (NIH3T3 [3]): -3.68%
- outcome (CRL-7250 [4]): inactive
- outcome (HACAT [5]): inactive
- outcome (HEK293T): inactive
- Potency (MCC-13): inactive
- Potency (MCC-26): inactive
- Potency (MKL-1): inactive
- Potency (MKL-2): inactive
- Potency (UISO): inactive

Compound: CCc1c(C(=O)C(N)=O)c2c(OCC(=O)O)cccc2n1Cc1ccccc1
- max response (CRL-7250 [1]): 2.27% and 4.29%
- max response (HEK293): -0.0349%
- max response (HaCat [2]): -1.12% and -1.77%
- max response (KB-3-1): 9.54%
- outcome (KB-3-1): inactive
- max response (NIH3T3 [3]): -3.2%
- outcome (NIH3T3 [3]): inactive
- Potency (MCC-13): inactive
- Potency (MCC-26): inactive
- Potency (MKL-1): inactive
- Potency (MKL-2): inactive
- outcome (NIH3T3 [6]): inactive
- Potency (UISO): inactive

Compound: CC(C)(C)[C@]1(O)C[C@@H]2OC(=O)C[C@@]23C(=O)O[C@@H]2OC(=O)[C@H](O)C213 (some centres not stated)
- max response (CRL-7250 [1]): 2.16%
- outcome (HEK293): inactive
- outcome (HaCat [2]): inactive
- outcome (KB-3-1): inactive
- outcome (NIH3T3 [3]): inactive
- outcome (HACAT [5]): inactive
- outcome (HEK293T): inactive
- Potency (MCC-13): inactive
- Potency (MCC-26): inactive
- Potency (MKL-1): inactive
- Potency (MKL-2): inactive
- outcome (NIH3T3 [6]): inactive
- Potency (UISO): inactive

Compound: Cc1nc(-c2ccc(-c3ccc(C(=O)N4CCc5cc6c(cc54)C4(CCN(C)CC4)CO6)cc3)c(C)c2)no1
- max response (CRL-7250 [1]): -11.3%
- max response (HEK293): 4.59%
- outcome (HaCat [2]): inactive
- max response (KB-3-1): 2.18%
- max response (NIH3T3 [3]): 1.47%
- outcome (HACAT [5]): inactive
- Potency (MCC-13): inactive
- Potency (MKL-1): inactive
- Potency (MKL-2): inactive
- Potency (UISO): inactive

Compound: NC1=NC(=O)N2CC12 (configuration not stated)
- Potency (PC49): inactive
- Potency (SC27B): inactive
- Potency (TAB113): inactive
- Potency (CRL-7250 [1]): 11.8 µM (active)
- Potency (HEK293): 8.33 µM (active)
- outcome (HaCat [2]): inactive
- max response (KB-3-1): 6.64%
- outcome (NIH3T3 [3]): inactive
- outcome (HACAT [5]): inactive
- Potency (MCC-13): inactive
- Potency (MCC-26): inactive
- Potency (MKL-1): inactive
- outcome (NIH3T3 [6]): inactive

Compound: CC(C)N(CCNC(=O)CN1CCCC1=O)C(C)C
- max response (CRL-7250 [1]): 4.66% and -0.977%
- max response (HEK293): 4.1% and 1.15%
- max response (HaCat [2]): -6.79% and -2.04%
- max response (KB-3-1): -4.8%
- outcome (KB-3-1): inactive
- max response (NIH3T3 [3]): 2.3%
- outcome (NIH3T3 [3]): inactive
- Potency (MCC-13): inactive
- Potency (MCC-26): inactive
- Potency (MKL-1): inactive
- Potency (MKL-2): inactive
- outcome (NIH3T3 [6]): inactive
- Potency (UISO): inactive

Compound: COC(=O)[C@@H](N)CCCN=C(N)N[N+](=O)[O-]
- Potency (PC49): inactive
- Potency (SC27B): inactive
- Potency (TAB109): inactive
- Potency (TAB113): inactive
- Potency (TAB165): inactive
- Potency (W2): inactive
- outcome (CRL-7250 [1]): inactive
- max response (HEK293): 0.845%
- max response (HaCat [2]): -4.22%
- max response (KB-3-1): 9.25%
- max response (NIH3T3 [3]): 1.58%
- outcome (CRL-7250 [4]): inactive
- Potency (MCC-13): inactive
- Potency (MKL-1): inactive
- Potency (MKL-2): inactive
- Potency (UISO): inactive

Compound: CC(C)N[C@@H]1CCn2c(=O)[nH]c3cccc(c32)[C@@H]1O
- outcome (CRL-7250 [1]): inactive
- max response (HEK293): 2.71%
- max response (HaCat [2]): -2.4%
- max response (KB-3-1): 6.91%
- max response (NIH3T3 [3]): -1.8%
- outcome (CRL-7250 [4]): inactive
- Potency (MCC-13): inactive
- Potency (MCC-26): inactive
- Potency (UISO): inactive

Compound: O=C(Oc1ccc([N+](=O)[O-])cc1)N1CCC(C(O)(c2ccc3c(c2)OCO3)c2ccc3c(c2)OCO3)CC1
- Potency (CRL-7250 [1]): 13.2 µM (active)
- max response (HEK293): -16.1%
- max response (HaCat [2]): -5.43%
- outcome (HaCat [2]): inactive
- max response (KB-3-1): 5.68% and 6.78%
- outcome (NIH3T3 [3]): inactive
- outcome (HACAT [5]): inactive
- Potency (MCC-13): inactive
- Potency (MKL-1): inactive
- Potency (MKL-2): inactive
- outcome (NIH3T3 [6]): inactive
- Potency (UISO): inactive

Compound: NC1CC1c1ccccc1 (configuration not stated)
- max response (CRL-7250 [1]): -3.17%
- outcome (HEK293): inactive
- max response (HaCat [2]): -2.49%
- max response (KB-3-1): 5.36%
- max response (NIH3T3 [3]): -3.94%
- outcome (HEK293T): inactive
- Potency (MCC-13): inactive
- Potency (MCC-26): inactive
- Potency (MKL-1): inactive
- Potency (MKL-2): inactive
- Potency (UISO): inactive
